In PubChem BioAssay (NCATS):
Inconclusive results are not listed. Active and inactive are the calls of the source. Unless noted, the call rests on the fitted dose curve; in most records, active means well fitted curve in either direction with a large enough effect (not every such curve was filed as active); inconclusive means small, poorly fitted or top-dose-only effect, or another doubt; inactive means flat fitted curve, though single readings scatter.

Columns and labels:
[1] = AP1 Signaling Pathway (AID 357);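 further: ME-180 reporter cells stimulated with EGF at its EC50 level; on the % scale 0 is the no-effect control and ±100 the full control effect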
Outline: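 A ratiometric CCF4 readout (405 nm excitation; 460 and 530 nm emission) quantified AP-1-driven beta-lactamase in ME-180 cells after 5 h with compound and EC50 EGF; AC50 values were derived for activators and inhibitors.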

[2] = target: Cytochrome P450 1A2 (Homo sapiens) (UniProt P05177); test: p450-cyp1a2 (AID 410; calls by dose curve; further: potency means the concentration at half of the fitted maximal effect;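 on activity change, negative = inhibition: -100% = full effect of reference inhibitor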)
Cytochrome P450 1A2 (Homo sapiens), sequence (P05177 whole entry, looked up): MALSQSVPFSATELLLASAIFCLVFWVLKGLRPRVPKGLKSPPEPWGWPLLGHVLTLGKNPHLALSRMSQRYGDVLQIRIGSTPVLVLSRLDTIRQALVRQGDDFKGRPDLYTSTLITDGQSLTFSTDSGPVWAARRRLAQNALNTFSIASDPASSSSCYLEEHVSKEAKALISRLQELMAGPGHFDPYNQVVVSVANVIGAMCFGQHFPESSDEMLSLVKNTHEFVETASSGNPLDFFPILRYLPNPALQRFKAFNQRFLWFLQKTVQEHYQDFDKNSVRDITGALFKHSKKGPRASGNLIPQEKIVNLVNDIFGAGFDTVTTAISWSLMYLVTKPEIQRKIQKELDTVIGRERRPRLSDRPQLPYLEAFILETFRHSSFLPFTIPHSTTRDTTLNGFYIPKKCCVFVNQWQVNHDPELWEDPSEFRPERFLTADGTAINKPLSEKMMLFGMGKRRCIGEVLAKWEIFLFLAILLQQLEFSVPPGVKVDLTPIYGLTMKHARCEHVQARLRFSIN
Outline: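 O-Demethylation of luciferin 6' methyl ether by human CYP1A2 is monitored as luciferase luminescence. Substrate sits at Km (100uM); enzyme is 20nM. Values are scaled to 57 uM furafylline as maximal inhibition.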

[3] = NFAT Signaling Pathway (AID 444); conditions: Jurkat NFAT-bla M1, carbachol, beta-lactamase ratio, 5 h; at 17.2 µM (top of the series) unless noted;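 further: carbachol stimulus at about its EC50 of 1 µM final; on the % scale 0 is the no-effect control and ±100 the full control effect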
Outline: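 Jurkat cells carrying an NFAT-driven β-lactamase reporter and co-transfected muscarinic M1 receptor were treated with compound plus carbachol (1 uM final, an EC50 level) for 5 h at 37 °C. CCF4 loading followed for 1 h at RT; 460/530 nm ratio gave %activity.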

[4] = Stat Signaling Pathway (AID 446);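 further: ME-180 cervical cancer cells given 40 pM IL-6 alongside compound; SIE-controlled beta-lactamase reporter measured as 460/530 nm FRET emission ratio; on the % scale 0 is the no-effect control and ±100 the full control effect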
Outline: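 Overnight-plated ME-180 cells bearing a STAT Inducible Element beta-lactamase reporter; 5 h co-exposure to compound and 40 pM IL-6; values normalized to 300 pM IL-6 and 125 nM JAK inhibitor controls.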

[5] = target: Mitogen-activated protein kinase 10 (Mus musculus) (UniProt Q61831); test: JNK3 AlphaScreen Assay (AID 530);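 further: kinase came from lysate of stimulated human HepG2 cells; signal reports phosphorylation of biotinylated GST-cJun 1-79 at Ser73 with 10 µM ATP; on the % scale 0 is the no-effect control and ±100 the full control effect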
Outline: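 Phosphorylation of biotinylated GST-cJun(1-79) at Ser73 is measured by AlphaScreen proximity luminescence. Enzyme is JNK3 in HepG2 lysates activated with interleukin-1beta and tumor necrosis factor alpha; ATP is 10 uM final.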

[6] = target: 3',5'-cyclic-AMP phosphodiesterase 4B (Homo sapiens) (UniProt Q07343); test: qHTS Assay for Inhibitors of PDE-IV (AID 607; active means well fitted activation curve with a large enough effect in the main read-out, with a control signal flat, not every such curve was filed as active; further: % of control where 0% means no effect)
3',5'-cyclic-AMP phosphodiesterase 4B (Homo sapiens), sequence (Q07343 whole entry, looked up): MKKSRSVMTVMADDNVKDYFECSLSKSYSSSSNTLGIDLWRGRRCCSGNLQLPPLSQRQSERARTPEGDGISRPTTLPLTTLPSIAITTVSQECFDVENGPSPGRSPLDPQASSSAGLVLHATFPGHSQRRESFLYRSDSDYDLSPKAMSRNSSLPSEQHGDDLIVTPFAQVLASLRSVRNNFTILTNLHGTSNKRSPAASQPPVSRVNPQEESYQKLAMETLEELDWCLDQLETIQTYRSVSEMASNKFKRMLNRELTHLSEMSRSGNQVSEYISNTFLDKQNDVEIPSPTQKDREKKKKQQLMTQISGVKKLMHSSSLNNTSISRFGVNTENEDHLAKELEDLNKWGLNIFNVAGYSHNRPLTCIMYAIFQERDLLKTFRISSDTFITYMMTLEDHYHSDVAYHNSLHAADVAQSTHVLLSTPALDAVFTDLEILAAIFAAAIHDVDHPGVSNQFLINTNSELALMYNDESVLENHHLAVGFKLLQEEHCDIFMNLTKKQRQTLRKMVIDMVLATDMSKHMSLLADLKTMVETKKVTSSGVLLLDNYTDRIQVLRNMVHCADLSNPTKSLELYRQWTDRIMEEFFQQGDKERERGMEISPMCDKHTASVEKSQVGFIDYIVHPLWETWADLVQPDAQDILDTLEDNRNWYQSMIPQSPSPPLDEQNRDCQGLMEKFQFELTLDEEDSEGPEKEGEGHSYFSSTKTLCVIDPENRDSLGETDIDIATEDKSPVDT
Outline: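 Live HEK293 cells with a modified cyclic nucleotide-gated (CNG) channel report intracellular cAMP via membrane-potential dye fluorescence (ex 535/em 590 nm). Endogenous PDE-IV was targeted. Compounds were tested at up to 22.9 uM final; RO 20-1724 100 uM served as control.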

[7] = qHTS Assay for Lipid Storage Modulators (AID 1519; calls by dose curve); conditions: Drosophila S3 cells, BODIPY lipid droplet/cell ratio, laser cytometry, cells loaded with oleic acid; for activity change, negative = inhibition: at 25.7 µM (top of the series)
Outline: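 Cells seeded at 5,000 per well were treated with compounds over a concentration series and loaded with oleic acid (400 uM, as added). Lipid droplet fluorescence (488 nm excitation, 500-530 nm channel) was read by laser-scanning cytometry and normalized to 20 uM Triacsin C.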

[8] = target: Ubiquitin carboxyl-terminal hydrolase 1 (Homo sapiens) (UniProt O94782); test: Inhibitors of USP1/UAF1: Pilot qHTS (AID 504865; active means well fitted inhibition curve with a large enough effect;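 further: rhodamine fluorescence freed from ubiquitin-rhodamine substrate followed over time; top concentration of the series differs between compounds; on the % scale 0 is the no-effect control and ±100 the full control effect; nearly all actives have a fitted effect of over 35% in size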)
Ubiquitin carboxyl-terminal hydrolase 1 (Homo sapiens), sequence (O94782 whole entry, looked up): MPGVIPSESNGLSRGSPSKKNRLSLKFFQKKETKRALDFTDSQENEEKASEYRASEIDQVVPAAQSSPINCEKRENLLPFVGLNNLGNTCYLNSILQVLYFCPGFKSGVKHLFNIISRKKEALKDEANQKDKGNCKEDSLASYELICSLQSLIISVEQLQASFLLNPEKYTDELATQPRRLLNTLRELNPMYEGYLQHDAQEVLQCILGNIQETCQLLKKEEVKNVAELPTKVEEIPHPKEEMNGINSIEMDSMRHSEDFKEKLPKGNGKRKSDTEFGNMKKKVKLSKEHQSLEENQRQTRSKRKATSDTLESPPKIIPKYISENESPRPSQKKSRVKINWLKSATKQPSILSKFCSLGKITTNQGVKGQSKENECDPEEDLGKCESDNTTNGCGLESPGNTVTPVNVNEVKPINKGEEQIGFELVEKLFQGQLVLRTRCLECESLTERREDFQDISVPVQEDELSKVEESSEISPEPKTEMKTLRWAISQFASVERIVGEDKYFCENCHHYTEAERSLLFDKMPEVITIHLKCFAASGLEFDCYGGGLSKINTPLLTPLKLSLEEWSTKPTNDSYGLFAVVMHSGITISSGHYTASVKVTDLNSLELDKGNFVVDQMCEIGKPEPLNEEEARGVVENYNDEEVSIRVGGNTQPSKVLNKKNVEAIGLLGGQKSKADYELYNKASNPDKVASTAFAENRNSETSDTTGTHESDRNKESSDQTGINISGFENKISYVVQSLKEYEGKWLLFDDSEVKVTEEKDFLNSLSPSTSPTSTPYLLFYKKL
Outline: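 USP1/UAF1 complex at 1 nM preincubated 15 min at room temperature with compound, then Ub-Rho substrate added at 150 nM final. Fluorescence (480/540 nm) read kinetically in 50 mM HEPES pH 7.8, 0.5 mM EDTA, 1 mM TCEP, 0.1 mg/ml BSA, 0.01% Tween-20.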

[9] = target: Luciferin 4-monooxygenase (Photinus pyralis) (UniProt P08659); test: Biochemical firefly luciferase enzyme assay for NPC (AID 624030; active means well fitted inhibition curve with a large enough effect;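 further: purified P. pyralis luciferase at 10 nM with luciferin and ATP substrate; 0% = DMSO and -100% = full luciferase inhibition by PTC124 control; nearly all actives have a fitted effect of over 70% in size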)
Luciferin 4-monooxygenase (Photinus pyralis), sequence (P08659 whole entry, looked up): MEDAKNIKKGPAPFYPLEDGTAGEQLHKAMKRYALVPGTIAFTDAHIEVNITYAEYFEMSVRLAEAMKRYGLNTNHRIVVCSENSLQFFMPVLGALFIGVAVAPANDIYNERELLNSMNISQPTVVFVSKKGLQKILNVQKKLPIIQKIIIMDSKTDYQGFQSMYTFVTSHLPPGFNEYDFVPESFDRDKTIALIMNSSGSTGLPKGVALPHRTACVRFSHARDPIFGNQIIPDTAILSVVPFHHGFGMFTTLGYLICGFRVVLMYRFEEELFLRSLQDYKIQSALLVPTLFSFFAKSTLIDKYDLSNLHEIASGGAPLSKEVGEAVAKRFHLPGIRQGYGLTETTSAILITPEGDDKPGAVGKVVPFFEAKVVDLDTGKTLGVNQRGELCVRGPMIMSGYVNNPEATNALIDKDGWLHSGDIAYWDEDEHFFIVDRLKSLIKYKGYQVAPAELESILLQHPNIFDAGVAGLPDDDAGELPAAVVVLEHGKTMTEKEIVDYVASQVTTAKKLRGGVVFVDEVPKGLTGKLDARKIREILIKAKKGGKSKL
Outline: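 Counter-screen for direct inhibition of the luciferase enzyme by approved-drug library compounds, run at 10 nM enzyme in 50 mM Tris acetate (final). Luminescence was read within 5 min of enzyme-buffer addition and normalized to PTC124 versus DMSO (0%).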

[10] = qHTS profiling for inhibitors of Plasmodium falciparum proliferation (AID 504749; active means well fitted inhibition curve with a large enough effect;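 further: 0% = DMSO vehicle and full inhibition = artemisinin control; nearly all actives have a fitted effect of over 60% in size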); conditions: P. falciparum in erythrocytes, SYBR Green DNA, 72 h, at 12.8 µM (top of the series)
Outline: (§1)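 Quantitative HTS: compounds pinned into medium, infected erythrocytes added (0.3% parasitemia, 2.5% hematocrit), 72 h culture at 37 C under 5% CO2. Saponin/Triton lysis with SYBR Green I, overnight RT, then fluorescence read.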

[11] = tested on: C2A; test: as above; conditions: P. falciparum in erythrocytes, SYBR Green DNA, 72 h; series mostly up to 12.8 µM
Outline: as §1

[12] = tested on: CP217; test: as above; conditions: P. falciparum in erythrocytes, SYBR Green DNA, 72 h; series mostly up to 12.8 µM
Outline: as §1

[13] = tested on: CP238; test: as above; conditions: P. falciparum in erythrocytes, SYBR Green DNA, 72 h; series mostly up to 12.8 µM
Outline: as §1

[14] = tested on: CP250; test: as above; conditions: P. falciparum in erythrocytes, SYBR Green DNA, 72 h; series mostly up to 12.8 µM
Outline: as §1

[15] = tested on: CP256; test: as above; conditions: P. falciparum in erythrocytes, SYBR Green DNA, 72 h; series mostly up to 12.8 µM
Outline: as §1

[16] = tested on: FAB9; test: as above; conditions: P. falciparum in erythrocytes, SYBR Green DNA, 72 h; series mostly up to 12.8 µM
Outline: as §1

[17] = tested on: JCK; test: as above; conditions: P. falciparum in erythrocytes, SYBR Green DNA, 72 h; series mostly up to 12.8 µM
Outline: as §1

[18] = tested on: SC27B; test: as above; conditions: P. falciparum in erythrocytes, SYBR Green DNA, 72 h; series mostly up to 12.8 µM
Outline: as §1

[19] = target: Glucocorticoid receptor (Homo sapiens) (UniProt P04150); test: GR-GFP Redistribution (AID 450;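 active means compounds whose dose series gives a full or clear partial fitted curve of increased nuclear translocation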; further: potency means the concentration at half of the fitted maximal effect); conditions: U2OS GR-GFP nuclear translocation, laser cytometry, 2 h
Glucocorticoid receptor (Homo sapiens), sequence (P04150 whole entry, looked up, the tested form may be a part): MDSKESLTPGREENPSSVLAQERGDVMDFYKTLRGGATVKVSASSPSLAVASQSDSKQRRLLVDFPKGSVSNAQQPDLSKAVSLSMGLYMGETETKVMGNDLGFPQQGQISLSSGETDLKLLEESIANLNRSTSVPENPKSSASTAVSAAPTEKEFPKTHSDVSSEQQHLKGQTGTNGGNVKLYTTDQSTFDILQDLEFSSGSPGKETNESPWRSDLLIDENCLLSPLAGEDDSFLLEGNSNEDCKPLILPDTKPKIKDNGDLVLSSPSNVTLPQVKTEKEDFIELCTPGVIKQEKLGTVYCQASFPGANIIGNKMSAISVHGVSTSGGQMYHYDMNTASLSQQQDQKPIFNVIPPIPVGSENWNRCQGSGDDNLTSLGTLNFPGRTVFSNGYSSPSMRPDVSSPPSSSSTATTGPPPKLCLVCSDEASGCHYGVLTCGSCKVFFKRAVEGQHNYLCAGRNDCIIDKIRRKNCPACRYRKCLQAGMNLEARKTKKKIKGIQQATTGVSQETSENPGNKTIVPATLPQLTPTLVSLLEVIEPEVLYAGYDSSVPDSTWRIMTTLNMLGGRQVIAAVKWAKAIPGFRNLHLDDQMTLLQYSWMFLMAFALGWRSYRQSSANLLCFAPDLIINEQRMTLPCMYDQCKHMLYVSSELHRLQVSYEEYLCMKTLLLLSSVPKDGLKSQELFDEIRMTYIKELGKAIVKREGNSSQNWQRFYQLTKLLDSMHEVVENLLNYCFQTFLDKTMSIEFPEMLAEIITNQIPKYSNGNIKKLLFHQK

[20] = target: Glucocorticoid receptor (Homo sapiens) (UniProt P04150); test: GR-EFC Redistribution (AID 451; calls by dose curve; further: potency means the concentration at half of the fitted maximal effect); conditions: CHO-K1 GR-EFC translocation, beta-gal luminescence, 2 h
Outline: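 CHO-K1 cells stably expressing nuclear-localized β-gal enzyme acceptor and GR fused C-terminally to the enzyme donor fragment; ligand-driven nuclear translocation restores β-gal by complementation. Compounds titrated up to 46 uM final, 2 h at 37 °C; luminescence read.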

[21] = measured here: cell count channel max response
[22] = measured here: lipid channel max response

C[C@H]1CC[C@]2(OC1)O[C@@H]1C[C@@H]3[C@@H]4CC[C@H]5C[C@@H](O)CC[C@]5(C)[C@@H]4CC(=O)[C@@]3(C)[C@H]1[C@@H]2C
inactive: outcome [1] | Potency [2] | activity change, negative = inhibition [3] 0.559% | outcome [4] | Potency [5] | outcome [6] | activity change, negative = inhibition [7] -1.95% | Potency [8] | Potency [9] | activity, negative = inhibition ([10]; parasite line A) 11.1% | activity, negative = inhibition ([10]; parasite line B) 13.9% | Potency [11] | Potency [12] | Potency [13] | Potency [14] | Potency [15] | Potency [16] | Potency [17] | Potency [18]
-5.08%: max response [7, 21]
-7.26%: max response [7, 22]

COc1c2c(nc3ccccc13)O[C@H]([C@@](C)(O)CO)C2
active: Potency [2] 12.6 µM
inactive: outcome [1] | activity change, negative = inhibition [3] -17.9% | outcome [4] | Potency [19] > 20.6 µM | Potency [20] > 20.6 µM | Potency [5] | outcome [6] | activity change, negative = inhibition [7] 1.14%
-15.2%: max response [7, 22]
-17.8%: max response [7, 21]

Nc1ccn([C@@H]2CC[C@H](CO)O2)c(=O)n1
-4.3%: max response [7, 21]
inactive: outcome [1] | Potency [2] | activity change, negative = inhibition [3] -7.49% | outcome [4] | Potency [5] | outcome [6] | activity change, negative = inhibition [7] -3.47%
-6.51%: max response [7, 22]

CN(C)c1ccc(O)c2c1C[C@H]1C[C@H]3[C@@H](N(C)C)C(=O)C(C(N)=O)=C(O)[C@]3(O)C(=O)C1=C2O
0.719%: max response [7, 22]
2.32%: max response [7, 21]
inactive: outcome [1] | Potency [2] | activity change, negative = inhibition [3] 12.2% | outcome [4] | Potency [19] > 20.6 µM | Potency [20] > 20.6 µM | Potency [5] | outcome [6] | activity change, negative = inhibition [7] -0.929%

CCC(=O)O[C@@]1(C(=O)CCl)[C@@H](C)C[C@@H]2[C@H]3CCC4=CC(=O)C=C[C@@]4(C)[C@]3(F)[C@@H](O)C[C@@]21C
inactive: outcome [1] | Potency [2] | activity change, negative = inhibition [3] -1.76% | outcome [4] | Potency [5] | outcome [6] | activity change, negative = inhibition [7] -3.93%
-18.1%: max response [7, 21]
active: Potency [19] 0.000621 µM | Potency [20] < 5.9e-06 µM
-15.8%: max response [7, 22]

O=C(O)[C@@H]1CCCNC1
-11.3%: max response [7, 22]
-8.86%: max response [7, 21]
inactive: outcome [1] | Potency [2] | activity change, negative = inhibition [3] -10.3% | outcome [4] | Potency [19] > 20.6 µM | Potency [20] > 20.6 µM | Potency [5] | outcome [6] | activity change, negative = inhibition [7] -1.28% | Potency [8]

Nc1ccccc1S(N)(=O)=O
inactive: outcome [1] | Potency [2] | activity change, negative = inhibition [3] -3.4% | outcome [4] | Potency [19] > 20.6 µM | Potency [20] > 20.6 µM | Potency [5] | outcome [6] | activity change, negative = inhibition [7] -3% | Potency [8]
-21.4%: max response [7, 22]
-21%: max response [7, 21]

CCOC(=O)C1=C(C)NC(C)=C(C(=O)OC)[C@@H]1c1cccc([N+](=O)[O-])c1
inactive: outcome [1] | activity change, negative = inhibition [3] -23.9% | outcome [4] | outcome [6] | activity change, negative = inhibition [7] 0.673% | Potency [8]
active: Potency [2] 15.8 µM
-15%: max response [7, 21]
-22.2%: max response [7, 22]
